15 compounds from PubChem BioAssay (EPA / NIEHS) can be followed below.

Where “and” joins values, the source holds several entries; their conditions need not be identical. Equal entries are not always repeated. Records with an inconclusive call do not appear. Calls of active or inactive are those of the source. Rule for the calls, unless noted: active = hit-call score of the fitted dose curve at least 0.9, where 1 is the maximum; inactive = score below 0.9.

One test concerns SRY-box transcription factor 17 (SOX17) Protein Expression, Deisenroth Lab, SOX17 (gene 64321). As to the kind of experiment: CCTE_Deisenroth_DEVTOX-GLR_Pluri_SOX17: CCTE's DevTox GLR-Pluri Assay Evaluation of SRY-box transcription factor 17 (SOX17) Protein Expression, Deisenroth Lab (AID 2284427; active = hit-call score of the fitted dose curve at least 0.9, where 1 is the maximum). A digest of the protocol: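 Using an inducible fluorescent SOX17 reporter in human pluripotent RUES2-GLR cells, compounds (1 nM - 200 uM) were given twice over 48 h differentiation. Percent SOX17+ cells minus DMSO control came from high-content image analysis.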
With `CC(=O)CC(c1ccccc1)c1c(O)c2ccccc2oc1=O` (configuration not stated), the compound was classed as inactive. The same measure, in the same setting: next, `Cc1cn([C@H]2C=C[C@@H](CO)O2)c(=O)[nH]c1=O`: “inactive”.

Take `O=C(O)c1cccnc1`: the compound was classed as inactive.

In a further test the test system is SRY-box transcription factor 2 (SOX2) Protein Expression, Deisenroth Lab, SOX2 (gene 6657). Kind of test: CCTE_Deisenroth_DEVTOX-GLR_Pluri_SOX2: CCTE's DevTox GLR-Pluri Assay Evaluation of SRY-box transcription factor 2 (SOX2) Protein Expression, Deisenroth Lab (AID 2284428). A digest of the protocol: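 Percent SOX2+ RUES2-GLR cells, determined by fluorescence microscopy after 48 h and two 24-h-interval chemical exposures spanning 1 nM–200 uM, served as the endpoint. Values are expressed relative to 0.2% DMSO; total cell counts assessed viability.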
For the compound `CC(=O)CC(c1ccccc1)c1c(O)c2ccccc2oc1=O` (configuration not stated), the compound was classed as inactive. The term AC50 denotes the concentration at which the activity in the assay is half-maximal. On to `O=C1NC(=O)C(c2ccccc2)(c2ccccc2)N1`, for which the AC50 was 150 µM (active).

Consider `Cc1cn([C@H]2C=C[C@@H](CO)O2)c(=O)[nH]c1=O`, for which the compound was classed as inactive. On the same count and under the same terms, next, `O=C(O)c1cccnc1`: “inactive”.

For a further test, the system named is Brachyury (BRA) Protein Expression, Deisenroth Lab, TBXT (gene 6862). Kind of test: CCTE_Deisenroth_DEVTOX-GLR_Pluri_BRA: CCTE's DevTox GLR-Pluri Assay Evaluation of Brachyury (BRA) Protein Expression, Deisenroth Lab (AID 2284429; active = hit-call score of the fitted dose curve at least 0.9, where 1 is the maximum). The procedure, abridged: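 RUES2-GLR human pluripotent cells differentiated 48 hours with two chemical exposures 24 hours apart, 10-point series 1 nM–200 uM. Fixed, nuclear-stained, imaged; endpoint is percent BRA+ cells minus 0.2% DMSO control.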
`CC(=O)CC(c1ccccc1)c1c(O)c2ccccc2oc1=O` (configuration not stated): the call was inactive. As for `O=C1NC(=O)C(c2ccccc2)(c2ccccc2)N1`, the AC50 was 152 µM (active). Regarding `Cc1cn([C@H]2C=C[C@@H](CO)O2)c(=O)[nH]c1=O`, the compound was called inactive.

Turning to `O=C(O)c1cccnc1`, the outcome was inactive.

Test system in another test: not listed separately
As to the kind of experiment: CCTE_Deisenroth_DEVTOX-GLR_Pluri_CellCount: Viability Assessment in CCTE's DevTox GLR-Pluri Assay Evaluation of Total Cell Counts, Deisenroth Lab (AID 2284430). A digest of the protocol: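 RUES2-GLR human pluripotent cells, seeded 24 h, then differentiated 48 h with two chemical exposures 24 h apart; 10-point series 1 nM - 200 uM. Fixed, nuclear-stained, imaged (5 fields/well); nuclei count as % change vs 0.2% DMSO.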
As to `CC(=O)CC(c1ccccc1)c1c(O)c2ccccc2oc1=O` (configuration not stated), the result was inactive. As to `O=C1NC(=O)C(c2ccccc2)(c2ccccc2)N1`, the AC50 was 100 µM (active). `Cc1cn([C@H]2C=C[C@@H](CO)O2)c(=O)[nH]c1=O`: the compound was called inactive. Turning to `O=C(O)c1cccnc1`, the result was inactive.

Another test relates to TTR (gene 7276). As to the kind of experiment: CCTE_GLTED_hTTR_0.125uM: CCTE's human Transthyretin (hTTR) Inhibition Assay, with 0.125uM TTR, Great Lakes Toxicology and Ecology Division (GLTED) Lab (AID 2284431).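 Note: hits lower the fluorescence signal relative to DMSO baseline.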 A digest of the protocol:
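Activity is defined as decreased ANSA fluorescence (ex 380, em 475) from human transthyretin, 0.125uM, following 2-hour chemical exposure in a cell-free setup, with DMSO as baseline.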
On to `CC(=O)CC(c1ccccc1)c1c(O)c2ccccc2oc1=O` (configuration not stated), for which the AC50 was 7.34 µM (active) and 4.39 µM (active).

As to `O=C1OC(c2ccc(O)cc2)(c2ccc(O)cc2)c2ccccc21`, the AC50 was 0.056 µM (active). Same read-out and setting: next, `Cc1c(C)c2c(c(C)c1O)CCC(C)(COc1ccc(CC3SC(=O)NC3=O)cc1)O2` (configuration not stated): 2.31 µM (active). On the same count and under the same terms, the same measure for `O=C1c2c(O)cccc2Cc2cccc(O)c21`: 22 µM (active); for `O=C(O)c1[nH]n(-c2ccc(S(=O)(=O)O)cc2)c(=O)c1N=Nc1ccc(S(=O)(=O)O)cc1`: 17.8 µM (active); for `O=C(NS(=O)(=O)/C=C/c1cccs1)c1ccc(F)cc1Br`: 7.75 µM (active). Still for that read-out and setting: next, `Cc1cc(Cc2ccc(N)c(C)c2)ccc1N`: 9.71 µM (active).

Regarding `O=Cc1ccccc1C=O`, the AC50 was 0.121 µM (active). The same measure, in the same setting: next, `CCCCCCCCCCCCCCOS(=O)(=O)O`: 1.9 µM (active).

As to `S=c1[nH]c2ccccc2s1`, the AC50 is 4.06 µM (active). Same read-out and setting: the same measure for `CCCCc1nc2cccnc2n1Cc1ccc(-c2ccccc2-c2nnn[nH]2)cc1`: 7.22 µM (active). Still for that read-out and setting: next, `CCC(C)N(C)C(=O)c1cc2ccccc2c(-c2ccccc2Cl)n1` (configuration not stated): 27.1 µM (active).
